Screens as filed in PubChem BioAssay.
A selection: hits, their analogues and other compounds. The true share with any hit is near 6.9%.
Vif-A3G inh – inhibitors of Vif-APOBEC3G interaction | Potency, µM (top dose mostly 46.1 µM), hits mostly inhibitors | Q9HC16 | 410,000 compounds, 0.076% hits | HeLa A3G-eYFP + Vif (tagged APOBEC3G with the HIV-1 protein that degrades it), YFP fluorescence, overnight; further: nearly all actives have a fitted effect of over 60% in size
Target sequence (Q9HC16 whole entry, looked up): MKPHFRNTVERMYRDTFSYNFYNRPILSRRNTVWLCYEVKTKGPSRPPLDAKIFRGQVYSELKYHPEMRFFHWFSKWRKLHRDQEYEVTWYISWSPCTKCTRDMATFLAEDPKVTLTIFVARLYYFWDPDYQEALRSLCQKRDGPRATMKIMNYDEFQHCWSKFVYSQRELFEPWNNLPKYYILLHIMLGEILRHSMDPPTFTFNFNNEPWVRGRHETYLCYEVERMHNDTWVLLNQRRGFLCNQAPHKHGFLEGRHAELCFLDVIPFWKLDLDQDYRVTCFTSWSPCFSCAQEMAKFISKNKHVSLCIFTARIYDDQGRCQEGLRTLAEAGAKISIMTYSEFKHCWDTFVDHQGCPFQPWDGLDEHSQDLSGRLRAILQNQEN
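HeLa cells stably expressing Vif and C-terminally eYFP-tagged A3G, seeded overnight at 37 deg C, then exposed to compound by pintool overnight at 37 deg C. Rise in yellow fluorescence (Ex 488/Em 500-530, Acumen) marks blocked Vif-driven A3G degradation.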
IL-1B inflam inh – inflammasome signaling inhibition, IL-1 beta readout; 360,000 compounds, 4.7% hits; activity change, % at 57.5 µM; THP-1 LPS/ATP IL-1B secretion, AlphaLISA, 16 h; hits give low values; in the data active means activity change below about -50%; inconclusive means mostly about -30% to -49%
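THP-1 cells pretreated 1 hr with compounds (up to 57.5 uM final), then stimulated with LPS (250 ng/mL final) plus ATP (1.25 mM final); secreted IL-1B measured by AlphaLISA after 16 hr, decreased signal indicating inhibition.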
SW480 rerep – inducers of DNA re-replication in SW480 colon cancer cells | AID 624297 | Potency, µM (doses to about 46.1 µM), actives largely listed as activators | 340,000 compounds, 1.8% hits | SW480 DNA re-replication, Hoechst DNA content imaging, 48 h; further: nearly all actives have a fitted effect of over 55% in size
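Image-based read-out: total Hoechst fluorescence of nuclei (405 nm excitation, 500-530 nm emission), with hits raising the fraction of high-intensity nuclei. SW480 colon cells incubated 48 hr with compounds at 37 C.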
Vif-A3F inh – blocks the Vif interaction with APOBEC3F; HeLa A3F-eYFP + Vif (tagged APOBEC3F with the HIV-1 protein that degrades it), YFP fluorescence increase; Potency, µM (titrated, usually from 46.1 µM); 390,000 compounds, 0.2% hits; further: nearly all actives have a fitted effect of over 65% in size
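HeLa cells stably expressing Vif plus C-terminally eYFP-tagged A3F were seeded, incubated overnight at 37 deg C, dosed with compound, incubated overnight again at 37 deg C. Yellow fluorescence (Ex 488/Em 500-530) reported blocked Vif-mediated A3F-eYFP degradation.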
MCF10A rerep – DNA re-replication induction in MCF 10a cells; MCF 10A DNA re-replication, Hoechst nuclear intensity, 48 h; Potency, µM (highest dose often 46.1 µM), most hits filed as activators; 350,000 compounds, 2.9% hits; AID 624296; further: nearly all actives have a fitted effect of over 50% in size
Giardia killer – Giardia lamblia killing. Giardia lamblia trophozoite viability. activity change, % at 7.66 µM, hits read low. 340,000 compounds, 0.15% hits; in the data active means activity change below about -80%; inconclusive means between about -30% and that limit;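 further: parasites exposed to compound for two days anaerobically before the ATP read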
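ATP-content bioluminescence gauges trophozoite survival. Cells (100/well) receive compound and incubate anaerobically for 48 hrs at 37 deg C; detection reagent follows for 15-30 min at room temperature.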
Large screens that a line does not name were inactive. Unless noted, the call rests on the fitted dose curve; in most records, active means well fitted curve in the direction sought with a large enough effect; inconclusive means small, poorly fitted or top-dose-only effect, or another doubt; inactive means no such curve, though single readings can be large; an effect the other way counts as inactive or inconclusive.

Cc1ccc(Cl)cc1NC(=O)C1CCCN(S(=O)(=O)c2c(C)noc2/C=C/N(C)C)C1 (centres undefined)	none (no result: IL-1B inflam inh, SW480 rerep, MCF10A rerep, Giardia killer)
Cc1[nH]c(=O)[nH]c1C(=O)CCCCC(=O)O	IL-1B inflam inh -95
N#Cc1c(-c2ccc(F)cc2)c(-c2ccc(F)cc2)nn(CCO)c1=O	Vif-A3G inh inconclusive, SW480 rerep 3.3µM, MCF10A rerep 5.8µM
CCSc1ccccc1C(=O)N1CCN(Cc2ccc3c(c2)OCO3)CC1	IL-1B inflam inh inconclusive
O=c1oc(-c2cccs2)nc2sc3c(c12)CCC3	none
CCOc1ccc(Nc2nc(N)nc(CCl)n2)cc1	IL-1B inflam inh -95.6, SW480 rerep inconclusive, MCF10A rerep inconclusive
COc1cc(C(C#N)N2CCC(c3ccccc3)=N2)ccc1O (centres undefined)	MCF10A rerep inconclusive
COC(=O)Nc1nc(C)c(C(=O)c2ccccc2)s1	Vif-A3G inh inconclusive, SW480 rerep 15µM, MCF10A rerep 9.2µM
Cc1cccc(Oc2nc3ccccn3c(=O)c2/C=C(\C#N)C(=O)NC2CCS(=O)(=O)C2)c1C (centres undefined)	IL-1B inflam inh -99.3, SW480 rerep inconclusive, MCF10A rerep inconclusive
OC(CON=C1c2ccccc2-c2ccccc21)CN1CCNCC1 (centres undefined)	IL-1B inflam inh -88.2, MCF10A rerep inconclusive
N#Cc1c(-c2cccnc2)c2c([nH]c1=O)-c1ccccc1OC2	SW480 rerep 2.6µM, MCF10A rerep 15µM
CCOC(=O)c1cccc(NC(=O)C2CCN(S(=O)(=O)c3ccc4c(c3)oc(=O)n4C)CC2)c1	none (no result: IL-1B inflam inh, SW480 rerep, MCF10A rerep, Giardia killer)
CN(C)Cc1c(O)ccc2c(=O)c(-c3ccc(Cl)cc3)coc12	SW480 rerep inconclusive
CCOC(=O)[C@H]1[C@H]2COc3ccc(Cl)cc3[C@@H]2N2C(=O)c3cc(F)c(F)cc3NC(=O)[C@@]12C	IL-1B inflam inh -72
CCOC(=O)c1sc(=S)n(-c2ccccc2)c1SC	none
Cc1ccc(S(=O)(=O)N2CCN(C(=O)c3ccccc3Cc3ccccc3)CC2)c(C)c1	IL-1B inflam inh -72, MCF10A rerep inconclusive
COc1ccc2c(c1)CCc1c-2n[nH]c1C(=O)NCCC(C)C	IL-1B inflam inh -60
CCOc1ccc(CCN2C(=O)C(=O)N([C@@H](Cc3ccccc3)CN3CCC[C@H]3CN3C(=O)C(=O)NC[C@@H]3Cc3ccc(O)cc3)C[C@@H]2Cc2ccc(O)cc2)cc1	IL-1B inflam inh -60 (no result: Vif-A3G inh, SW480 rerep, Vif-A3F inh, MCF10A rerep, Giardia killer)
CNC(=S)N/N=C/c1ccc(-c2ccc(Cl)c([N+](=O)[O-])c2)o1	IL-1B inflam inh -53.8, MCF10A rerep inconclusive
CCOc1ccc(CN(C)C(=O)[C@H](Cc2ccccc2)NC(=O)OCc2ccccc2)cc1OC	IL-1B inflam inh -76.8, MCF10A rerep inconclusive
COC(=O)C1=C(C)NC(=O)CC1c1ccccc1F (centres undefined)	SW480 rerep inconclusive, MCF10A rerep 5.8µM
COc1ccc(Cl)cc1NC(=O)CSc1nnc(C)n2c1cc1occc12	none (no result: IL-1B inflam inh, SW480 rerep, MCF10A rerep, Giardia killer)
COc1ccc(-c2nc3c(C#N)c[nH]n3c2NC2CCCCC2)cc1	none (no result: IL-1B inflam inh, SW480 rerep, MCF10A rerep, Giardia killer)
Cc1ccc(NC(=O)C2CCC(CNS(=O)(=O)c3cccs3)CC2)cc1C (centres undefined)	none (no result: IL-1B inflam inh, SW480 rerep, MCF10A rerep, Giardia killer)
COc1ccc(NC(=O)/C(C#N)=C\C=C\c2ccco2)cc1	Vif-A3G inh inconclusive, MCF10A rerep 11.6µM (no result: SW480 rerep)
CN(Cc1ccc(OCC(O)CN(C)Cc2ccccc2)cc1)Cc1nccn1C (centres undefined)	none
COC(=O)c1cccc(Cn2c(Cl)c(/C=N/Nc3ccccc3C)sc2=O)c1	SW480 rerep 10µM, MCF10A rerep 26µM
CC1(C(=O)NCc2ccccc2)Cc2c(-c3ccccc3)ccnc2O1 (centres undefined)	Vif-A3G inh inconclusive (no result: SW480 rerep, Vif-A3F inh, MCF10A rerep, Giardia killer)
c1ccc(C(c2ccccc2)N2CCN(c3nc4ccccc4n4cnnc34)CC2)cc1	MCF10A rerep 7.3µM
Nc1ncnc2c1ncn2C1OC(CO)C(O)C1N (centres undefined)	SW480 rerep inconclusive, MCF10A rerep inconclusive
CC(C)C(=O)N[C@H]1CCC2C3CC=C4C[C@@H](O)CC[C@]4(C)C3CC[C@@]21C (some centres undefined)	none
Cn1cnc([N+](=O)[O-])c1Oc1cccc2ccccc12	Vif-A3G inh inconclusive, SW480 rerep inconclusive, MCF10A rerep 21µM (no result: IL-1B inflam inh)
COc1ccc(S(=O)(=O)/N=C2/C=CC(=O)C(C)=C2C)cc1	MCF10A rerep inconclusive
CCN1CCN(c2cc(SC(C)C)nc(-c3ccc(OC)cc3)n2)CC1	IL-1B inflam inh -82, SW480 rerep inconclusive, MCF10A rerep inconclusive
O=C(Nc1cccc2ncccc12)c1ccc([N+](=O)[O-])o1	Vif-A3G inh inconclusive, IL-1B inflam inh -93, SW480 rerep 1.5µM, MCF10A rerep 4.6µM, Giardia killer -80
COc1ccccc1CCN1CCCC(CN(C)Cc2ccc(OCCO)cc2)C1 (centres undefined)	SW480 rerep inconclusive, MCF10A rerep 21µM
COc1ccc(CCNC(=O)c2cc(-c3cc(Cl)cc(Cl)c3)oc2C)cc1	MCF10A rerep inconclusive
COc1cc(C(=O)Nc2ccc(Br)cc2C(=O)c2cc(OC)c(OC)c(OC)c2)cc(OC)c1OC	Vif-A3G inh inconclusive, SW480 rerep 16µM, MCF10A rerep 21µM
CCN(CC)CCCNc1nc(-c2ccccc2)nc2ccccc12	none (no result: IL-1B inflam inh)
CCn1nc(NC(=O)C(C)(C)C)c2cc3cccc(C)c3nc21	SW480 rerep inconclusive, MCF10A rerep 6.5µM
CC(C)C(OC(=O)c1cc2sccc2n1C)C(=O)NCC1CCCO1 (centres undefined)	none
COc1ccc(CCNC(=O)c2cnc3ccc(C)cn3c2=O)cc1OC	none (no result: IL-1B inflam inh, SW480 rerep, MCF10A rerep, Giardia killer)
Cc1ccc(-c2cc(NC=O)c3ncc(-c4cnn(C)c4)n3c2)cc1	Vif-A3G inh inconclusive, IL-1B inflam inh -51 (no result: SW480 rerep, Vif-A3F inh, MCF10A rerep, Giardia killer)
N=c1oc2c3c4c(cc2cc1C(=O)Nc1ccccc1)CCCN4CCC3	SW480 rerep 1.4µM, MCF10A rerep 4.1µM
COC(=O)C(Cc1ccccc1)NC(=O)C(CC(C)C)NC(=O)OC(C)(C)C (centres undefined)	none
CCN(C(=O)COC(=O)CNC(=O)c1ccc2ccccc2c1)C1CCS(=O)(=O)C1 (centres undefined)	MCF10A rerep 5.8µM
CCOc1ccccc1C(=O)Nc1c(NC)c2ccccc2oc1=O	none (no result: IL-1B inflam inh, SW480 rerep, MCF10A rerep, Giardia killer)
COc1ccc(CNCc2ccccc2C(F)(F)F)cc1	SW480 rerep inconclusive, MCF10A rerep inconclusive
C=CCN1C(c2ccc(Br)cc2)=CS/C1=C(\C#N)c1nnc(N2CCOCC2)n1-c1ccccc1	IL-1B inflam inh -73, SW480 rerep inconclusive, MCF10A rerep inconclusive
Oc1c(Cl)cc(Cl)cc1C1=NNC(c2ccc(Cl)cc2)C1 (centres undefined)	SW480 rerep inconclusive, MCF10A rerep 16.4µM
CCOc1ccc2oc(C(=O)N3CCN(Cc4ccccc4)CC3)c(C)c2c1	IL-1B inflam inh inconclusive, MCF10A rerep 21µM
O=c1c2c3c(sc2nc2n1N=C(c1cccs1)CS2)CCCC3	Giardia killer inconclusive
Cc1cc(=O)c2cc(Cl)ccc2[nH]1	none
CCCn1cnc2c(Sc3c([N+](=O)[O-])ncn3C)nc(N)nc21	IL-1B inflam inh -54.0, MCF10A rerep inconclusive
